In PubChem BioAssay AID651858 (Broad Institute, 2012):
Some of the results follow. Unmarked numbers belong to inactive results.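 The calls were made as follows: active = at highest dose tested, delta Tm positive; inactive = the rest.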

Assay: dye-only thermal melt shift artefacts – biochemical, thermal shift counterscreen, cherry-pick, artefact control for Keap1-Nrf2 interaction inhibitor project, dose response (AID 651858)
Details: Sypro Orange dye-only thermal melt, no protein, top dose 50 µM, stronger effect = higher value

First: Nc1ccc2nc3c(=O)[nH]c(=S)[nH]c3nc2c1
Second: COc1ccc(C2c3ccc(O)cc3Oc3ncn(CCCO)c(=N)c32)cc1OC (stereo not given)
The delta Tm of the first is lower: -27.3 °C for the first, -26.7 °C for the second.

Compared with `CCCC1OC23CCCCC2C(C#N)(C#N)C1(C#N)C(=N)O3` (stereo not given), `CCCC(=O)Nc1ccc(C(=O)NCCCn2ccnc2)cc1` is higher in delta Tm: -28.4 °C for the first, -28 °C for the second.

In the case of `O=C(Nc1ccccn1)C1CCN(S(=O)(=O)c2ccc3c(c2)OCCO3)CC1`, the delta Tm was -21.3 °C.
